Bioassay records from PubChem.
Most compounds without a hit are left out; they make up all but 2.8% or so of the library.
SENP8 block-1: SENP8 (human) protease inhibition | inhibition, % at 20 µM | 360,000 compounds, 0.64% hits | recombinant SENP8, Nedd8 substrate fluorescence | Q96LD8; in the data active means inhibition mostly above about 40%, no sharp cut-off; inactive means mostly below about 27%
Target sequence (Q96LD8 whole entry, looked up): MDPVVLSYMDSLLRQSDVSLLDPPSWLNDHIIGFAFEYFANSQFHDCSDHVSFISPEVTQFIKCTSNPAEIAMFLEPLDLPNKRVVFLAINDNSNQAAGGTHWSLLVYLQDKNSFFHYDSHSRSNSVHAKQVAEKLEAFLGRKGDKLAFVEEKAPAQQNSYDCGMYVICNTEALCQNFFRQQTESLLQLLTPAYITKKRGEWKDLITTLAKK
SENP7 inh: SENP7 protease inhibition | Q9BQF6 | recombinant SENP7, Z-RLRGG-aminoluciferin luminescence, 40 min | inhibition, % at 5 µM | 330,000 compounds, 1.5% hits | AID 434973;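 active means inhibition above about 50% at the single test dose, limit read from the data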;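 further: plate controls were DMSO with enzyme for no effect and no enzyme buffer wells for full effect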
HSP90 refold inh: HSP90 refolding inhibition in rabbit reticulocyte lysate | luciferase refolding luminescence, 3 h | inhibition, % at 5.6 µM | 290,000 compounds, 0.91% hits | AID 1789;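 active means inhibition above the screen-wide mean plus 3 SD, computed separately per campaign, cut at about 16% in these data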;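 further: 0% = DMSO wells and 100% = 60 µM geldanamycin wells; inhibitors lower the luminescence because luciferase stays unfolded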
SENP8 block-2: SENP8 protease inhibition; Q96LD8; purified SENP8, Z-RLRGG-aminoluciferin cleavage, luminescence; inhibition, % at 10 µM; 330,000 compounds, 1.2% hits; AID 2540; in the data active means inhibition above about 50%
SENP6 block: inhibitors of human SENP6 protease; Recombinant SENP6 catalytic domain, aminoluciferin luminescence; inhibition, % at 10 µM; 330,000 compounds, 1.8% hits; AID 2599;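 active means inhibition above about 50% at the single tested dose, limit read from the data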;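 further: plate controls were DMSO wells with enzyme for no effect and DMSO wells lacking enzyme for full effect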
SENP8 confirm: confirmation of human SENP8 protease inhibitors; shares compounds with SENP7 inh; Recombinant SENP8, Z-RLRGG-aminoluciferin luminescence, 60 min; inhibition, % at 12.5 µM; 6,200 compounds, 40% hits;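 active means mean inhibition across replicates above about 50%, limit read from the data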
SENP6 conf: confirmation of human SENP6 protease inhibitors. recombinant SENP6, Z-RLRGG-aminoluciferin luminescence. shares compounds with SENP7 inh. 6,200 compounds, 58% hits. inhibition, % at 12.5 µM
SENP7 confirm: confirmation of human SENP7 protease inhibitors | shares compounds with SENP7 inh | recombinant SENP7, Z-RLRGG-aminoluciferin luminescence, 40 min | inhibition, % at 12.5 µM | 6,200 compounds, 69% hits | AID 488917
Casp3 select: inhibits human caspase-3 in SENP selectivity test | shares compounds with SENP7 inh | purified caspase-3, Z-DEVD-aminoluciferin luminescence, 60 min | inhibition, % at 12.5 µM | 6,200 compounds, 60% hits | AID 488918;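 active means mean inhibition above about 50%, limit read from the data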;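 further: plate controls were enzyme with DMSO for no effect and wells without caspase-3 for full effect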
Target sequence (P42574 28-227 limits assumed): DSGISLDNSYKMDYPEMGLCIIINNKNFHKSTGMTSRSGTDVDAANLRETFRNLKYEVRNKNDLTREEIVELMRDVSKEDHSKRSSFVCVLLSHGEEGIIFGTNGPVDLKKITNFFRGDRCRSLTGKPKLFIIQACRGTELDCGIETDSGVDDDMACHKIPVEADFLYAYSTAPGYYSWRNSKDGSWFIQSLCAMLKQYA
SENP luc ctr: counter-screen for SENP inhibitors: luminescence interference; AID 488919; shares compounds with SENP7 inh; Pre-incubated SENP8/Z-RLRGG-aminoluciferin, luciferase luminescence interference; inhibition, % at 12.5 µM; 6,200 compounds, 39% hits;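 active means mean inhibition above about 50% when retested at one dose, limit read from the data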;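 further: plate controls were DMSO wells with completed reaction for no effect and substrate without enzyme for full effect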
* hit, by the source's call; nt = no result shown.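 How the source made its calls, unless noted: active means mean inhibition above about 50% in the one-dose retest (limit read from the data); inactive means the rest.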

SMILES	SENP8 block-1	SENP7 inh	HSP90 refold inh	SENP8 block-2	SENP6 block	SENP8 confirm	SENP6 conf	SENP7 confirm	Casp3 select	SENP luc ctr
Brc1ccc(/C=N/Nc2ccc3ccccc3n2)cc1	-104.1	58.6*	5.0	62.3*	78.0*	-4.8	-7.1	17.7	25.9	1.0
CCOC(=O)C(C)On1c(-c2ccc(Cl)cc2)nc2ccc([N+](=O)[O-])cc21 (stereo unspecified)	-48.2	49.9	1.2	65.1*	70.0*	-0.4	-5.4	28.6	6.4	24.9
CCCOC(=O)c1ccc(NC(=O)/C=C/c2cccs2)cc1	-36.0	24.1	-5.7	34.7	74.6*	20.9	20.8	56.9*	11.3	16.0
Cc1cc(C)cc(NC(=O)C2CCCN(S(=O)(=O)c3cnc[nH]3)C2)c1 (stereo unspecified)	8.7	1.8	-2.5	3.9	-4.5	nt	nt	nt	nt	nt
O=C(c1ccc(F)cc1)c1ccc(N2CCCCC2)cc1	-64.2	-6.5	3.6	-2.1	18.3	nt	nt	nt	nt	nt
COc1ccc(/C=C2\CCc3ccccc3C2=O)cc1OC	1.4	25.2	-22.4	33.0	52.3*	69.0*	62.5*	61.9*	27.1	41.9
Cc1c(C(=O)OCC(=O)NCCN2C(=O)CSC2=O)cccc1[N+](=O)[O-]	5.0	-1.1	nt	6.9	-8.9	nt	nt	nt	nt	nt
Cc1ccc2ccc(C3C(=O)c4ccccc4C3=O)nc2c1	27.7	-4.9	-0.6	52.3*	53.3*	36.7	38.3	34.3	58.1*	4.2
CSc1ncccc1C(=O)OCc1ccccc1F	15.9	42.8	-0.8	50.2*	71.7*	53.2*	55.0*	79.4*	51.4*	55.7*
O=c1[nH]c(N/N=C/c2ccc(O)cc2)nc2ccccc12	-335.7	51.0*	1.4	60.4*	75.2*	44.5	61.9*	86.0*	81.2*	71.1*
Cc1cccc2c(N=Nc3ccccc3)c(O)[nH]c12	18.7	54.4*	-0.8	-9.4	-2.7	11.5	12.7	34.7	12.0	6.8
O=C(NC(=S)/C(=C1\CCCCCN1)[N+](=O)[O-])c1ccccc1	14.0	60.5*	nt	57.2*	60.2*	76.8*	71.1*	93.1*	73.5*	9.6
Cc1ccc2nc(-c3ccc(NC(=O)c4ccco4)cc3)[nH]c2c1	-147.7	34.7	4.5	-2.4	50.7*	11.3	10.4	64.0*	28.5	42.0
Cc1ccc(NC(=O)CN(C)C(C)C(=O)Nc2ccc(S(=O)(=O)N3CCCC3)cc2)cc1 (stereo unspecified)	13.2	-2.2	nt	2.1	-0.2	nt	nt	nt	nt	nt
CCOC(=O)c1[nH]c2cc(OC)c(OC)cc2c1NC(=O)c1ccc2c(c1)OCO2	-74.3	-3.9	-3.0	3.7	8.4	nt	nt	nt	nt	nt
CCCC(=O)NNC(=O)c1c(O)c2ccccc2[nH]c1=O	0.9	2.4	4.2	1.5	-4.0	nt	nt	nt	nt	nt
CCCCN=C1NN=C(c2ccc(C)c(C)c2)CS1	-9.9	-0.7	-0.7	-13.9	-2.5	nt	nt	nt	nt	nt
CC(=O)COc1ccc2cc(-c3ccccc3)c(=O)oc2c1	-414.4	13.0	6.8	15.6	21.8	nt	nt	nt	nt	nt
COc1cc(C)nc(NS(=O)(=O)c2ccccc2Cl)n1	4.7	52.0*	-5.7	-7.0	3.8	-25.3	-16.6	-6.2	-4.8	-6.4
O/C(=C\c1nc2ccccc2nc1/C=C(\O)c1ccccc1)c1ccccc1	-412.3	1.1	2.4	2.7	9.1	nt	nt	nt	nt	nt
Cc1ccccc1CN1CCN(C(=O)c2cccc3ccccc23)CC1	8.4	-1.5	0.6	-2.5	3.6	nt	nt	nt	nt	nt
O=C(CNC(=O)c1ccccc1)Nc1ccsc1C(=O)O	2.3	2.2	0.1	-0.3	-7.2	nt	nt	nt	nt	nt
O=C1c2ccccc2CCC12N=NCC2c1ccc(Cl)cc1 (stereo unspecified)	-13.7	3.3	-2.1	-3.5	4.6	nt	nt	nt	nt	nt
CCOC(=O)c1sc(NC(=O)c2ccccc2)cc1C	-43.7	94.4*	-6.5	76.7*	93.2*	57.2*	89.5*	100.0*	84.2*	38.8
O=C(Nc1ccccc1)c1cc2ccc3ccccc3c2s1	-7.0	69.3*	-0.8	0.2	16.8	-6.4	9.2	2.2	34.3	8.4
SMILES	SENP8 block-1	SENP7 inh	HSP90 refold inh	SENP8 block-2	SENP6 block	SENP8 confirm	SENP6 conf	SENP7 confirm	Casp3 select	SENP luc ctr
Cc1cc(C)n(C(=O)/C=C/c2cccs2)n1	11.2	56.3*	-0.4	-26.6	-11.4	1.3	-10.5	5.1	-6.2	8.0
Oc1cc(Br)ccc1C=Nc1ccc(N2CCCCC2)cc1	22.5	52.8*	4.7	35.5	11.2	15.4	26.4	2.1	48.1	-0.1
Cc1[nH]n(-c2cccc([N+](=O)[O-])c2)c(=O)c1-c1ccccc1	16.0	3.3	-1.1	-5.9	-5.0	nt	nt	nt	nt	nt
COc1cccc(C(c2c(C)[nH]n(-c3ccccc3)c2=O)c2c(C)[nH]n(-c3ccccc3)c2=O)c1O	53.7*	56.4*	nt	11.1	56.8*	13.4	33.7	11.9	3.4	4.4
CCOC(=O)N1CCN(C(=O)c2ccc(S(=O)(=O)Nc3ccc(C)cc3)cc2)CC1	16.1	4.4	nt	-3.9	-1.5	nt	nt	nt	nt	nt
C#CCOCCOCCOCCNc1nc(N2CCOCC2)nc(N2CCN(C(=O)[C@H](Cc3cc4ccccc4[nH]3)n3cc([C@@H](N)CC(C)C)nn3)CC2)n1	-22.8	-7.1	6.1	-17.6	-32.1	nt	nt	nt	nt	nt
Cc1ccc(-c2csc(NC(=O)c3ccccc3F)c2C(=O)O)cc1	-20.4	38.9	-4.2	80.0*	82.4*	7.5	85.3*	93.2*	83.6*	59.3*
O=C(N=Nc1c(O)[nH]c2ccccc12)c1ccco1	19.5	62.4*	2.2	23.7	60.3*	49.1	46.0	82.8*	80.5*	32.9
CCC(=O)N(C1=C(NC)C(=O)c2ccccc2C1=O)C(C)C	58.9*	32.6	-0.4	3.3	86.5*	27.6	49.8	22.9	40.1	1.1
Cc1cccc(C(=O)Nc2cccc(C(=O)N/N=C/c3ccc4c(c3)OCO4)c2)c1	-147.8	-7.1	-0.8	34.0	50.5*	57.5*	45.9	45.5	47.1	26.1
Cc1ccc(S(=O)(=O)Nc2ccc(O)c(Sc3ncn[nH]3)c2)cc1	6.3	1.0	-2.7	2.7	1.7	nt	nt	nt	nt	nt
CCNc1nc(NC(C)(C)C)nc(SC(C(C)=O)C(C)=O)n1	15.0	-4.9	-2.6	-6.9	-13.9	nt	nt	nt	nt	nt
COc1cc(OC)c(C(=O)OCC(=O)c2cc(C)n(CC3CCCO3)c2C)cc1OC (stereo unspecified)	4.6	-3.4	-8.7	3.9	0.1	nt	nt	nt	nt	nt
CCS(=O)(=O)N(CC(=O)Nc1cccc2ccccc12)c1ccc(OC)cc1	6.8	0.1	nt	4.4	-12.9	nt	nt	nt	nt	nt
Cc1cc(/C=N/NC(=O)c2cccc([N+](=O)[O-])c2)c(C)n1-c1ccccc1	12.9	-18.5	0.3	-6.1	-6.2	nt	nt	nt	nt	nt
